Among all 54,000 sequences or so, about 3,300 (6.1%) were called active. No stated cut-off is given here; in the data, active = GI50 up to about 1.1 µM and inactive = higher. Only a sample is shown. Results with a measured potency or affinity are listed apart.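 In this assay, cells in 96-well plates receive the compound at five concentrations for 48 hours. Endpoints are linearly interpolated between the surrounding concentrations. The concentration for 50% growth inhibition is given as GI50.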
tested on: Malme-3M; experiment: NCI tumour cell line growth inhibition, 48 h

Substance | GI50
[Bis(aminomethyl)pentamethylenesilane]tetrachloropaltinum(IV), CHEMBL2146204 | 1.22 µM
[Bis(aminomethyl)tetramethylenesilane]dichloropaltinum(II), CHEMBL2146205 | 8.59 µM
[Bis(aminomethyl)dimethylsilane]tetrachloroplatinum(IV), CHEMBL2146190 | 2.77 µM
[Bis(aminomethyl)tetramethylenesilane]tetrachloropaltinum(IV), CHEMBL2146189 | 1.62 µM
cis-Bis[[(trimethylsilyl)methyl]amino]tetrachloroplatinum(IV), CHEMBL2146191 | 2.25 µM
mu-(1,7-nanodiamine-N,N')bis-(cis-aminedichloroplatimum (II)), CHEMBL2146215 | 2.41 µM
[Bis(aminomethyl)diethylsilane]tetrachloroplatinum(IV), CHEMBL2146203 | 1.22 µM
CISPLATIN, CHEMBL11359 | 1.6 µM
[Bis(aminomethyl)ethylmethylsilane]tetrachloroplatinum(IV), CHEMBL2146192 | 2.08 µM
[Bis(aminomethyl)pentamethylenesilane]dichloropaltinum(II), CHEMBL2146202 | 1.54 µM
[Bis(aminomethyl)dimethylsilane]dichloroplatinum (II), CHEMBL2146201 | 17.7 µM
